High-throughput results deposited in PubChem by several laboratories.
Rows were chosen to be rich in hits. Some 1.9% of all compounds tested hit in one or more screens of this group.
Measles CPE: protection of cells from measles virus; protection (pct of control), % at 4 µM; Measles virus-infected cells, CPE protection, absorbance; 140,000 compounds, 1.5% hits; in the data active = protection mostly above about 24%, no sharp cut-off; inactive = mostly below about 26%
sEH inh: blocks human soluble epoxide hydrolase activity; AID 707; P34913; 91,000 compounds, 0.34% hits; recombinant human sEH enzymatic activity assay; inhibition, % at 2 µM; in the data active = inhibition above about 80%
sEH activator: increases human soluble epoxide hydrolase activity | P34913 | purified human sEH enzymatic activity, activator screen | activation, % at 2 µM | 91,000 compounds, 0.04% hits; in the data active = activation above about 37%
SDO1 yeast rescue: sdo1-depleted yeast growth rescue; S. cerevisiae sdo1-depleted JHY4D growth rescue, OD600 30 h; active compounds read high; pdr5 snq2 efflux-pump mutant strain; z-score at 10 µM; 140,000 compounds, 0.21% hits; AID 817;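 active = z-score above 3 at both the 24 hr and the 30 hr optical density reads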;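 note: z-score against mean and SD of all compound wells on the same plate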
* hit, by the source's call; x = no result shown.

SMILES | Measles CPE | sEH inh | sEH activator | SDO1 yeast rescue
S=c1[nH]nc(-c2ccccc2)n1/N=C/c1ccc(-c2ccccc2Cl)o1 | 70.1* | x | x | -1.47
Cc1cccc(N2CCN(C(=O)CCc3nc4ccccc4[nH]3)CC2C)c1 (configuration not stated) | 19.1 | -3.8 | 2.2 | -0.03
Cc1ccccc1OCC(=O)Nc1sc(C(=O)Nc2cccc(C)c2C)c(C)c1C#N | 102.5* | -8.9 | 10.0 | -0.04
Cc1nn(Cc2ccc(Cl)cc2Cl)c(C)c1NC(=O)c1sc2ccccc2c1Cl | 9.2 | 13.8 | -11.6 | -0.84
CCOc1ccc(NC(=O)CSc2nnc(-c3ccccn3)n2C)cc1 | 54.5* | 5.9 | -5.1 | 0.64
CCCCn1c(-c2ccc(Cl)cc2)nc2c(=O)n(C)c(=O)[nH]c21 | 4.3 | 10.1 | -8.8 | 1.54
CCCCCC(=O)NNC(=S)NC(=O)c1cccc([N+](=O)[O-])c1 | 7.7 | x | x | -0.38
O=C1NC(c2ccccc2)=C(c2ccccc2)C1=O | 44.6* | x | x | -0.48
CCN(Cc1ccccc1)C(c1ccc(C)cc1)c1nnnn1C(C)(C)C (configuration not stated) | 6.9 | 21.0 | -19.4 | -1.21
CC1CCCCC1NS(=O)(=O)c1ccc(S(=O)(=O)NCc2ccncc2)cc1 (configuration not stated) | 39.2* | -5.4 | 2.1 | 0.71
Cc1nn(Cc2ccc(C(=O)N3N=C(C(F)F)CC3(O)C(F)F)o2)c(C)c1[N+](=O)[O-] (configuration not stated) | 6.3 | x | x | 0.36
CCCCCn1c(SCC(=O)OCC)nc2cc(C(=O)NCc3ccco3)ccc2c1=O | 8.9 | -0.8 | -2.0 | -0.83
COCCNC(=O)c1ccc(NC(C)=O)cc1 | 51.8* | 1.0 | 0.4 | 0.7
Cc1cc(C)c2c(N)c(C(=O)NCC3CCCCC3)sc2n1 | 25.5* | -6.2 | 6.1 | -1.17
O=[N+]([O-])c1ccc(-n2nncc2-c2ccc(Cl)cc2)cc1 | 20.1 | 3.1 | -1.3 | -0.04
CCCNC(=O)c1cccc(C(F)(F)F)c1 | 26.5* | 9.5 | -8.9 | 0.22
C=CCn1c(N2CCCCCC2)nc2c1c(=O)n(C)c(=O)n2C | 3.2 | 6.2 | -5.2 | 0.01
CCc1ccc(N2CC(C(=O)Nc3nccs3)CC2=O)cc1 (configuration not stated) | 34.6* | 7.5 | -7.6 | 0.19
CN(CC(=O)NCCc1ccc(Cl)cc1)S(=O)(=O)c1ccc2c(c1)c(=O)n(C)c(=O)n2C | 11.2 | -6.3 | 5.2 | -0.72
COc1ccc(-n2c(Cc3cc(=O)[nH]c(=O)[nH]3)nnc2SCc2ccccc2)cc1 | 16.4 | -12.4 | 13.1 | 0.95
CCOC(=O)/C=c1\s/c(=C\c2ccc(C(F)(F)F)cc2)c(=O)n1CC(=O)NCc1ccco1 | 12.8 | x | x | -0.7
C/C(=N/NC(=O)c1cccs1)c1ccc(NC(=O)COc2ccc(Cl)cc2Cl)cc1 | 2.4 | 7.6 | -7.6 | -0.47
OC1C2(Cc3ccccc3)CN3CCN(C2)CC1(Cc1ccccc1)C3 (configuration not stated) | 9.3 | 11.3 | -8.7 | 1.08
CSc1nc(-c2ccc(Cl)cc2Cl)[nH]c(=O)c1C#N | 54.8* | x | x | 1.33
CCCN1CCN(C(=O)c2cccc3c2C(=O)N(CCOC)C3)CC1 | 44.1* | 8.2 | -4.9 | 0.31
SMILES | Measles CPE | sEH inh | sEH activator | SDO1 yeast rescue
CC1CN(C(=O)COC(=O)c2cccs2)CC(C)O1 (configuration not stated) | 36.2* | x | x | 0.36
N#C/C(=C1\CCCN1)c1ccc2ccccc2n1 | 18.3* | 2.5 | -3.8 | -0.27
Cc1cnc(NC(=O)COc2cccc3c2OC(C)(C)C3)s1 | 65.4* | 8.0 | -9.0 | 0.07
Cc1ccc(NC(NC(=O)Cc2ccccc2)C(Cl)(Cl)Cl)cc1 (configuration not stated) | 2.5 | x | x | -1.6
COc1ccc(C2NCCC3(O)CCCCC23)c(OC)c1OC (configuration not stated) | 34.9* | -5.1 | 4.7 | 1.43
CCN(CC)C(=O)N1c2ccccc2C=Cc2ccccc21 | 57.4* | 3.5 | -6.0 | -0.35
CC1=CS/C(=C(/C#N)C(=O)N2CCCCC2)N1c1ccccc1 | 32.9* | -12.7 | 12.6 | -0.49
CC(Sc1nnc(Cn2c(=O)sc3ccccc32)n1C)c1ccccc1 (configuration not stated) | 51.4* | x | x | -0.59
Cc1ccccc1Cn1nc(C)c(NC(=O)c2sc3ccccc3c2Cl)c1C | 64.2* | -2.5 | 5.2 | -1.46
O=C(CN(CC1CCCO1)C(=O)CNS(=O)(=O)c1ccc(Cl)cc1)NCCc1ccccc1 (configuration not stated) | 4.4 | 1.7 | -2.8 | 0.61
COc1ccc(NC(=O)NCc2ccncc2)cc1 | 3.2 | -1.1 | 1.0 | 0.01
COCCCNC(=O)c1ccc2c(c1)OCO2 | 22.7 | -6.7 | 4.5 | 0.94
